This is a sample that favours compounds with a hit; in the whole collection about 3.4% have one here.
TEAD-YAP block: TEAD-YAP interaction inhibition. AID 1259422. actives 1.4% (n = 640,000). inhibition, % at 9.12 µM. HEK-TIYL cells, TEAD-Gal4/YAP UAS-luciferase luminescence; in the data active means inhibition above about 32%;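 further: 0% = median of test compound wells and 100% = reference inhibitor wells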
MITF primary: human MITF inhibition, primary screen; O75030; AlphaScreen MITF homodimerization, bead proximity signal; inhibition, % at 2.6 µM; actives 0.91% (n = 650,000); AID 1259374; in the data active means inhibition above about 50%;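 further: 0% = vehicle wells with protein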
GPR151 ag: activates the human receptor GPR151 | Q8TDV0 | PathHunter beta-arrestin GPR151 cells, luminescence | actives 1% (n = 650,000) | activation, % at 11.2 µM | AID 1508602; in the data active means activation above about 4.9%;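 further: 0% = median of compound wells and 100% = cells with positive control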
FBW7 activator: human FBW7 E3 ligase activation, primary screen. normalized activity (activation), % at 26.1 µM. actives 0.13% (n = 650,000). Q969H0. AlphaScreen FBW7–phospho-cyclin E peptide binding, activator screen. AID 1259310; in the data active means normalized activity above about 1.9%;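 further: purified mutant Fbw7 with reduced substrate affinity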
Numbers without * were called inactive.

SMILES	TEAD-YAP block	MITF primary	GPR151 ag	FBW7 activator
CNS(=O)(=O)c1cc(-c2nnc(Nc3ccc(Cl)c(Cl)c3)c3ccccc23)ccc1C	-36	17	-1	0
CCN1CC=C2C(C1)C(c1ccccc1F)C(C#N)=C(N)C2(C#N)C#N (stereo not drawn)	6	19	-1	1
Cc1ccccc1-c1nc(CSCC(=O)N2CCOCC2)c(C)o1	12	-3	1	0
Cc1ccccc1Cn1nc(C)c(NC(=O)c2cc(C3CC3)on2)c1C	4	-2	0	2.1*
Cc1ccc(-c2cccc3cnc(Nc4cccc(C(=O)N5CCN(C)CC5)c4)nc23)cn1	33*	16	1	0
COc1ccc(-c2cnn3c(N4CCCCC4CCO)ccnc23)cc1OC (stereo not drawn)	38*	-7	-1	0
COC(=O)c1c(C)oc2ccc(OCc3cccc(F)c3)cc12	-10	14	1	0
O=C(Nc1cc(-c2nc3ccccc3s2)ccc1[N+](=O)[O-])c1ccccc1Cl	10	8	0	0
C=CCn1c(=O)c2c(nc3n(CCOC)c(C)cn23)n(C)c1=O	5	-16	0	0
Cc1ccc(/C=c2/sc3nc4ccccc4n3c2=O)cc1	73*	-5	-1	0
Cc1cc(NCCOc2ccccc2)nc(Nc2ccc(-n3ccnc3)cc2)n1	40*	1	5	0
COC1(OC)N=C(N)C2(C#N)C(c3ccc4c(c3)OCO4)C12C#N (stereo not drawn)	6	48	2	0
N/S(=N/S(=O)(=O)c1ccccc1)c1ccc([N+](=O)[O-])cc1 (stereo not drawn)	7	1	1	0
CCOc1cccc2cc(C(N)=O)c(=Nc3ccc(F)cc3)oc12	-1	27	3	0
Cc1ccc(-c2cccc3cnc(Nc4ccc(-n5cnc(C)n5)cc4)nc23)cn1	61*	13	-2	1
O=C1C2C3C=CC(C3=C(c3ccccc3)c3ccccc3)C2C(=O)N1c1ccccc1Cl (stereo not drawn)	-2	-9	0	0
Nc1ccccc1-c1nc2ccccc2c(=O)o1	-24	22	-3	2.4*
CCn1c(-c2ccc(F)cc2)csc1=Nc1cc(OC)c(Cl)cc1OC	33*	28	2	-1
O=C(c1cnc(N2CCN(c3ncccn3)CC2)c2ccccc12)N1CCN(Cc2ccc3c(c2)OCO3)CC1	61*	14	-1	0
COc1ccc(S(=O)(=O)Oc2ccc(C=C3C(=O)NC(=S)NC3=O)cc2OC)cc1	54*	-6	0	0
OCCN(CCO)CC(O)COc1ccc(C23CC4CC(CC(C4)C2)C3)cc1 (stereo not drawn)	56*	4	0	0
N#C/C(=C\c1ccc(N2CCOCC2)cc1)c1[nH]nc(N)c1C#N	39*	18	-2	0
CNC(=O)[C@@H]1C[C@H](NCc2cccc(OC)c2)CN1CC(c1ccccc1)c1ccccc1	-10	1	1	0
CN(C(=O)c1cccc(S(=O)(=O)N2CCCCC2)c1)c1ccccc1	-9	2	-2	0
CCn1c(-c2ccc(Cl)cc2)csc1=Nc1cc(OC)c(Cl)cc1OC	35*	6	2	0
SMILES	TEAD-YAP block	MITF primary	GPR151 ag	FBW7 activator
COc1cc(-c2nnc(N)o2)ccc1OCc1ccc(Cl)cc1Cl	-12	13	-1	1
O=C(Nc1ccc(N2CCOCC2)cc1)c1cnccn1	49*	-8	-4	0
O=C(COC(=O)c1ccc2c(c1)S(=O)(=O)c1ccccc1C2=O)NCc1ccccc1	5	-2	2	0
CCOC(=O)c1ccc(NC(=O)COc2cc(Br)c(CO)cc2OC)cc1	7	7	1	0
Cc1ccc(NC(=O)CCCCCC2NC(=O)NC2C)cc1 (stereo not drawn)	-11	99*	1	-1
COC1=CC(=O)C=C(OC)C1=O	55*	5	1	0
O=C(Nc1ccc(Cl)c(-c2nc3ccccc3o2)c1)c1cccnc1	-3	15	1	0
CC(=O)Nc1cccc(NC(=O)CSc2ccc(-c3nc4ccccc4[nH]3)cn2)c1	40*	-6	-4	0
COC(=O)Oc1c(Br)cc2sc(=O)oc2c1Br	-2	5	0	0
CCOC(=O)c1[nH]c(C)c(C(=O)Nc2ccccc2C)c1C	44*	-5	-1	0
O=C(CSc1n[nH]c(-c2ccccc2)n1)Nc1ccccc1Cl	-8	4	-2	1
NC(=O)c1ccccc1N=Cc1cccc(Cl)c1Cl	54*	4	-1	1
O=C(NC1CCCCCC1)c1cccc(I)c1	-46	3	0	0
CCN(CCCNC(=O)Cn1ncc2c1-c1ccccc1OC2)c1cccc(C)c1	9	-6	0	-1
C=CCSc1nc(N)c(C(=O)OCC)cc1C#N	-46	-9	-2	0
CCOCC(=O)Nc1cc(-c2cn3nc(OC)ccc3n2)ccc1F	68*	-10	-6	0
CC(C)C(=O)NC(c1ccc(N(C)C)cc1)c1ccc2cccnc2c1O (stereo not drawn)	84*	31	0	-2
CCOc1ccc(-c2cc(=O)n(CC(=O)NCc3cccs3)cn2)cc1	44*	5	-2	0
COc1ccc(C(=O)NC(c2ccco2)c2cc(Cl)c3cccnc3c2O)cc1 (stereo not drawn)	1	11	-1	0
O=C(CSc1nc2ccc(NC(=O)c3ccccc3Cl)cc2s1)Nc1ccccc1	-41	-2	0	0
Cc1ccc(NC(=O)c2cccc(Br)c2)c(Br)c1	-52	8	1	2.5*
COc1ccc(/C=C(\C#N)C(=O)Nc2ccc([N+](=O)[O-])cc2Cl)cc1OC	-14	-14	-1	0
Cc1cc(C(=O)COC(=O)c2ccccc2Br)c(C)n1CC1CCCO1 (stereo not drawn)	92*	0	-6	0
Cc1ccc(OCc2nc(-c3ccccn3)no2)c(Br)c1	39*	4	-7	0
COc1ccc(C(=O)N2CCN(Cc3ccc(OC)c(Br)c3)CC2)cc1	4	43	-2	1
O=C(NC1CC1)c1csc(N2CCN(Cc3ccc4c(c3)OCO4)CC2)n1	-8	2	-1	0
Cc1c(/C=C2\SC(=S)NC2=O)c(=O)n(-c2ccccc2)n1C	18	3	-1	1
C/C(=N\NC(=O)c1cc(-c2ccc(CC(C)C)cc2)n[nH]1)c1ccncc1	67*	0	-1	0
O=c1[nH]c(N/N=C/c2ccc(O)cc2)nnc1Cc1ccccc1	0	18	0	0
c1ccc(Oc2ccccc2NC2=NCCCCC2)cc1	5	14	-1	0

Source: PubChem (The Scripps Research Institute Molecular Screening Center)
